From PubChem
Rows were chosen to be rich in hits. Some 1.9% of all compounds tested hit in one or more screens of this group.
Ba/F3 V617F tox: reduced viability of JAK2V617F-dependent Ba/F3 cells, primary screen, JAK2V617F inhibitor project, cell-based, Ba/F3 EpoR-JAK2V617F, luminescence | ATP luminescence | inhibition, % at 5.6 µM | 220,000 compounds, 1.1% hits;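 active means inhibition above the campaign mean plus 3 SD over all tested compounds, cut at about 24% in these data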;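 further: cytokine-independent growth of Ba/F3 cells driven by EpoR plus mutant JAK2; 0% = DMSO-treated cells and 100% = JAK inhibitor I control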
IEC-6 cytotox: cytotoxicity in IEC-6 intestinal epithelial cells, primary screen, cytotoxicity control for KLF5 inhibitor project, cell-based, luminescence | IEC-6 cytotoxicity, luminescence viability | inhibition, % at 5 µM | 290,000 compounds, 0.78% hits; in the data active means inhibition above about 22%;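 further: 0% = plate median of test compound wells and 100% = cytotoxic reference compound wells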
BaF3 tox: parental Ba/F3 cell viability inhibition, counter-screen for JAK2V617F inhibitor project, murine pro-B, CellTiter-Glo luminescence; 220,000 compounds, 1.1% hits; CellTiter-Glo ATP luminescence; inhibition, % at 5.6 µM;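 active means inhibition above a per-campaign cutoff, the mean inhibition of all tested compounds plus 3 SD, cut at about 27% in these data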;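 further: 0% = DMSO wells and 100% = JAK Inhibitor I control wells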
APP transl inh: inhibitors of APP translation via 5'UTR reporter, primary screen, APP 5'UTR luciferase, SH-SY5Y cells | 190,000 compounds, 0.82% hits | inhibition, % at 2 µM | SH-SY5Y APP 5'UTR-luciferase reporter, luminescence;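 active means inhibition above a set limit, derived from the sample mean plus 3 SD, cut at about 45% in these data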
KLF5 inh: KLF5 expression inhibitors, primary screen, DLD-1 cells, luminescence; DLD-1 KLF5 promoter-luciferase reporter; inhibition, % at 5 µM; 290,000 compounds, 0.23% hits;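 active means inhibition above a per-plate limit of that plate's mean compound inhibition plus 3 SD, cut at about 60% in these data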;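 further: 0% = DMSO wells and 100% = LY294002 at 200 µM; higher means less KLF5 promoter-driven luciferase light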
Active calls of the source: *; / = not tested or not shown.

SMILES	Ba/F3 V617F tox	IEC-6 cytotox	BaF3 tox	APP transl inh	KLF5 inh
NNC(=O)C1CCCN1S(=O)(=O)c1ccc(Cl)cc1 (centres undefined)	-3	-6	58*	24	-19
CCOc1cccc(C2/C(=C(/O)c3ccc4c(c3)CC(C)O4)C(=O)C(=O)N2Cc2ccncc2)c1 (centres undefined)	/	0	/	/	-23
Cc1cccc(C)c1NC(=O)Cn1cnc2c(=O)n(C)c(=O)n(C)c21	-3	-3	1	4	-12
COc1ccccc1-n1cc([C@@H]2C[C@H]3CN(c4ccccc4)C(=O)[C@]34CCCN24)cn1	-1	-2	7	95*	-17
COc1cccc(C(=O)Nc2ccccc2)c1	3	2	5	-45	-44
CCn1c(=S)sc2c(=O)n(-c3ccccc3)c(SCC(=O)NCc3ccco3)nc21	-1	1	2	-3	19
Cc1nn(C)c(Cl)c1CN1CCCC(CO)(Cc2cccc(Cl)c2)C1 (centres undefined)	-4	-3	6	-10	-29
Cc1cccc(OCC(=O)N(Cc2ccco2)C2CCS(=O)(=O)C2)c1 (centres undefined)	/	5	/	/	-22
CN(CC1COc2ccccc2O1)C(=S)Nc1ccccc1 (centres undefined)	2	1	28*	-8	-24
COc1ccc(Oc2nc(C(F)(F)F)nc3ccccc23)cc1	2	6	4	11	1
CNS(=O)(=O)c1cccc(C(=O)Nc2cccc(Cl)c2)c1	0	1	2	48*	-56
CCCCNS(=O)(=O)c1ccc(S(=O)(=O)NCc2ccncc2)cc1	33*	2	39*	4	-34
O=C1c2ccccc2-c2ccc(C(=O)N3CCOCC3)cc21	-4	0	7	-11	-6
COc1cc(CCC(=O)OCC(=O)NC2CCCC(C)C2C)cc(OC)c1OC (centres undefined)	6	4	12	7	-27
COc1ccc(C(=O)/C=C/C(=O)N(CC(=O)NC2CCCCC2)Cc2ccc(F)cc2)c(O)c1	1	-7	6	78*	17
O=C(OCC1OC2C(Oc3nc(=O)ccn32)C1O)c1ccccc1 (centres undefined)	0	3	1	-10	-4
FC(F)(F)c1cccc(-n2cc(-c3ccccc3)[nH]c2=S)c1	/	1	/	/	-2
Cc1cccc(OCCn2c(=O)oc3ccc(C)cc32)c1	1	2	6	-14	-21
CCOC(=O)Cn1nnnc1CN(Cc1cccs1)Cc1cc2cc(C)ccc2[nH]c1=O	-1	-7	2	62*	7
Cc1c(C(=O)C(=O)N2CC=C(c3ccccc3)CC2)c2ccccc2n1C	77*	47*	28*	82*	38
CCOC(=O)c1[nH]cnc1N=Nc1c(O)ccc2ccccc12	0	-5	6	52*	-39
O=C(Nc1ccc(Cl)cc1)/C(=C/c1ccc([N+](=O)[O-])cc1)c1nc2ccccc2s1	-2	1	-1	96*	4
CC(C)C(NC(=O)c1ccccc1)C(=O)N1CCCCCC1 (centres undefined)	/	3	/	/	16
COc1ccc(S(=O)(=O)Nc2ccc(Oc3ncccn3)c(Cl)c2)cc1	-3	0	5	46*	5
COCCn1c(SCC(=O)c2c(-c3ccccc3)n(C)c3ccccc23)nnc1-c1ccncc1	1	4	8	-10	-25
SMILES	Ba/F3 V617F tox	IEC-6 cytotox	BaF3 tox	APP transl inh	KLF5 inh
COc1cc(-n2c(C)nc3cc(C(=O)N4CCOCC4)ccc32)cc(OC)c1OC	-2	0	91*	3	-25
O=C1CC(c2cccc(Br)c2)c2cc3c(cc2N1)CCC3 (centres undefined)	46*	14	62*	54*	25
Cc1cc(N2CCCC2)c(F)cc1/C=C\[N+](=O)[O-]	1	-3	6	-23	-22
CCOc1ccccc1NC(=O)C(=O)N/N=C/c1cc(Br)ccc1O	-1	8	4	59*	-23
CC(C)C(C(=O)Nc1ccc2c(c1)OCCO2)N1C(=O)c2ccccc2C1=O (centres undefined)	0	-6	94*	-13	12
O=c1c(/C=N/Nc2ccccc2)c(Sc2nnnn2-c2ccccc2)nc2ccccn12	2	2	4	75*	-30
CN(C)c1ccc2c(c1)OC(N)=C(C#N)C2c1cccc(F)c1 (centres undefined)	-3	2	2	95*	-25
Cc1ccc2c(c1)S/C(=C/c1ccc[n+](C)c1)N2CCO	88*	0	71*	-6	5
Cn1c(N2CCOCC2)c(/C=N/OC(=O)c2ccc(F)cc2)c2ccccc21	3	-1	1	40	-32
C=CCc1cc(Cl)ccc1OCCNCCCOC	4	-6	92*	0	-26
C=CCn1c(C)cc(C(=O)CN2NS(=O)(=O)c3ccccc3C2=O)c1C	4	-2	17	85*	-88
COc1ccc(C(=O)NN)cc1	-2	4	0	/	-13
CCO[C@@H]1OC(C(=O)NCc2ccccc2)=C[C@H](C2CC2)[C@H]1CCCO	4	4	0	2	7
COc1cc(Br)cc(CN2CCN(c3ncccn3)CC2)c1O	/	-3	/	/	-16
Cc1n(CC(=O)c2ccc(F)cc2)c2ccccc2[n+]1C	15	5	28*	6	-19
COC(=O)c1ccc(OS(=O)(=O)N(C)C)cc1	-2	3	36*	-27	-27
CCOC(=O)c1ccccc1NC(=O)COC(=O)C(CC(C)C)NC(N)=O (centres undefined)	-2	-6	5	-8	0
CCNc1cc2oc(=O)c(CN3CCOCC3)c(C)c2cc1C	-3	6	-1	1	-7
O=C(Oc1c(CN2CCOCC2)cc(Cl)c2cccnc12)c1ccccc1	-3	26*	0	53*	-15
CNC(=O)C(Sc1ccccc1)c1ccccc1 (centres undefined)	2	0	3	49*	-9
O=c1oc2ccc(Cl)cc2nc1/C=C(\O)c1cccs1	36*	0	38*	/	-56
Cc1ccccc1NC(=S)c1nc2ccccc2[nH]1	2	8	6	12	-29
CS(=O)(=O)c1ccc(Cl)c(NC(=O)Cc2ccsc2)c1	/	5	/	/	-10
COc1ccc(NC(=O)Cc2coc3ccc4ccccc4c23)cc1S(=O)(=O)N1CCOCC1	-1	-3	6	3	-26
C/C(=N\NC(=O)c1nnn(-c2nonc2N)c1CN(C)c1ccccc1)c1ccc(O)cc1	/	-9	/	/	-24
SMILES	Ba/F3 V617F tox	IEC-6 cytotox	BaF3 tox	APP transl inh	KLF5 inh
CCOc1cc(C(=O)N/N=C/C(Br)=C/c2ccccc2)cc(OCC)c1OCC	-4	7	2	90*	-26
COc1ccc(-c2oc3cccnc3c2C#CC2(O)CCCCC2)cc1	/	5	/	/	-35
CCC(/C=N/Nc1ccc(S(=O)(=O)N2CCCC2)cc1[N+](=O)[O-])CC	-1	0	2	-4	-39
CN1/C(=C/c2cc[n+](C)c3ccccc23)C=Cc2ccccc21	76*	-2	63*	2	11
CN1/C(=C\C(=O)CN2C(=O)NC3(CCCCCC3)C2=O)C(C)(C)c2ccccc21	41*	2	46*	16	-28
COc1ccc(OC)c(-c2csc(NC(=O)c3ccc(OCC4CCCO4)cc3)n2)c1 (centres undefined)	3	-4	30*	-44	-5
